Screening data (PubChem)
This is a sample that favours compounds with a hit; in the whole collection about 6.8% have one here.
C diff HTS: blocks growth of Clostridium difficile; Clostridium difficile clinical isolate growth, OD600, 24 h; hits give low values; growth activity, negative = inhibition, % at 16 µg/mL (by protocol); 0.25% of 86,000 active; AID 1259249;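 active means mean growth activity at or below -80% and every replicate also at or below -80%; inconclusive means mean at or below -80% but some replicate above -80%; inactive means mean growth activity above -80%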
T cruzi growth-1: inhibitors of T. cruzi proliferation. T. cruzi beta-gal in NIH3T3, GalScreen luminescence, 90 h. AID 624255. inhibition, % at 8.34 µM. 5.9% of 77,000 active;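 active means mean inhibition above about 93%, with at least 55% of replicates each passing it, limit read from the data, passing the limit was not always enough; inconclusive means only one of those two conditions holds; inactive means neither condition holds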
Pf Dd2 growth: blocks growth of Plasmodium falciparum Dd2 parasites. 2.3% of 94,000 active. activity change, % at 10 µM. AID 1159554. P. falciparum Dd2 growth, SYBR Green, 72 h; hits give low values; in the data active means activity change below about -80%; inconclusive means no clear call, values can overlap the other calls
T cruzi growth-2: blocks T. cruzi growth in NIH3T3 host cells | shares compounds with T cruzi growth-1 | 72% of 5,600 active | inhibition, % at 8.35 µM | T. cruzi beta-gal in NIH3T3, GalScreen luminescence, 90 h;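 active means mean replicate inhibition above about 95% and at least 55% of replicates individually reaching it, limit read from the data; inconclusive means only one of the two criteria is met; inactive means neither criterion is met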
T cruzi growth-3: inhibitors of T. cruzi proliferation | shares compounds with T cruzi growth-1 | T. cruzi beta-gal in NIH3T3, GalScreen luminescence, 90 h | inhibition, % at 2.09 µM | 21% of 5,600 active | AID 651740;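 active means mean inhibition above about 95%, with at least 55% of replicates also reaching it, limit read from the data; inconclusive means meets just one of the two conditions; inactive means meets neither condition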
3T3 cytotox: kills mouse NIH/3T3 fibroblasts; AID 651742; NIH/3T3 viability, CellTiter-Glo ATP luminescence, 90 h; 14% of 5,600 active; shares compounds with T cruzi growth-1; cytotoxicity (signal decrease), % at 8.35 µM;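 active means mean signal decrease across replicates above about 35% based on untreated-well scatter, with enough replicates individually passing, limit read from the data; inconclusive means no rule stated though some were filed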
3T3 cytotox 2: kills mouse NIH/3T3 fibroblasts; shares compounds with T cruzi growth-1; inhibition, % at 24.9 µM; 56% of 5,600 active; NIH/3T3 viability, CellTiter-Glo ATP luminescence, 90 h;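 active means mean loss of cell viability signal at or above a set limit, and enough replicates individually reaching it; inconclusive means meets only the mean limit or only the replicate share; inactive means meets neither condition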
Numbers stand for hits; . = inactive; ? = inconclusive; / = no result given.

SMILES | C diff HTS | T cruzi growth-1 | Pf Dd2 growth | T cruzi growth-2 | T cruzi growth-3 | 3T3 cytotox | 3T3 cytotox 2
CC(C)NC(=O)N(C)C[C@H]1Oc2cc(C#C[C@@H](C)O)ccc2S(=O)(=O)N([C@H](C)CO)C[C@@H]1C | . | / | . | / | / | / | /
C[C@H](CO)N1C[C@H](C)[C@H](CN(C)C)OCCCC[C@H](C)Oc2ccc(NC(=O)Nc3ccc(C(F)(F)F)cc3)cc2C1=O | . | . | / | / | / | / | /
Cc1ccc(S(=O)(=O)N(C)C[C@H]2Oc3ccc(NC(=O)Cn4cnnn4)cc3C(=O)N([C@@H](C)CO)C[C@@H]2C)cc1 | . | / | . | / | / | / | /
COCC#Cc1ccc([C@H]2[C@H](CO)N3CCCCN(Cc4cncnc4)C[C@@H]23)cc1 | . | 115 | . | 98 | . | . | .
C[C@H](CO)N1C[C@H](C)[C@H](CN(C)CC2CCCCC2)OCCCC[C@H](C)Oc2ccc(NC(=O)Nc3ccccc3)cc2C1=O | . | ? | . | 98 | . | . | 105
O=C(Nc1cc(F)ccc1F)N1CC(=O)N2[C@H](C1)[C@H](c1ccc(-c3ccccc3)cc1)[C@@H]2CO | . | / | . | / | / | / | /
C[C@@H]1CN([C@H](C)CO)C(=O)c2cc(NC(=O)Cc3ccccc3)ccc2O[C@@H](C)CCCCO[C@@H]1CN(C)C(=O)NC1CCCCC1 | . | . | . | / | / | / | /
C[C@@H]1CCCCO[C@@H](CN(C)S(=O)(=O)c2ccccc2)[C@@H](C)CN([C@@H](C)CO)C(=O)c2cc(NC(=O)Nc3ccccc3)ccc2O1 | / | . | . | / | / | / | /
N#C[C@H]1[C@@H](c2ccc(C#CC3CC3)cc2)[C@@H](CO)N1S(=O)(=O)c1ccccc1 | . | 96.3 | . | 106.6 | . | . | 35.7
COc1ccc(S(=O)(=O)Nc2ccc3c(c2)C(=O)N([C@@H](C)CO)C[C@@H](C)[C@H](CN(C)S(=O)(=O)c2ccc(Cl)cc2)OCCCC[C@H](C)O3)cc1 | . | 100 | . | 108 | . | . | .
CCS(=O)(=O)N1CC2(C1)CN(S(=O)(=O)c1ccc(C)cc1)[C@H](CO)c1[nH]c3cc(OC)ccc3c12 | . | / | . | / | / | / | /
C[C@@H]1CCCCO[C@@H](CN(C)CC2CCCCC2)[C@@H](C)CN([C@H](C)CO)C(=O)c2cc(NC(=O)Nc3ccccc3)ccc2O1 | . | 103 | . | 105 | 97 | . | 57
N#C[C@@H]1[C@@H](c2ccc(C#CC3CCCC3)cc2)[C@@H](CO)N1C(=O)c1cccc(F)c1 | . | / | . | / | / | / | /
CS(=O)(=O)Nc1ccc2c(c1)[C@H]1C[C@@H](CC(=O)NCc3ccc(Cl)cc3)O[C@@H](CO)[C@H]1O2 | . | . | . | / | / | / | /
CO[C@H]1CN(C)C(=O)c2ccc(NS(C)(=O)=O)cc2OC[C@H](C)N(C)C[C@H]1C | . | . | . | / | / | / | /
C[C@@H]1CN([C@@H](C)CO)C(=O)Cc2cc(NC(=O)CCCN(C)C)ccc2O[C@@H]1CN(C)CC1CCCCC1 | . | . | . | / | / | / | /
O=S(=O)(c1cccs1)N1CCCCN2[C@H](CO)[C@H](c3ccc(Br)cc3)[C@@H]2C1 | . | 114 | . | 100 | . | . | 30
COc1ccccc1C#Cc1ccc2c(c1)[C@H]1[C@H](CCN1S(=O)(=O)c1ccccc1)[C@H](CO)N2 | . | . | . | / | / | / | /
O=C(NC1CCCC1)N1CCCCN2[C@H](C1)[C@H](c1ccc(-c3ccncc3)cc1)[C@@H]2CO | . | . | . | / | / | / | /
O=C(Nc1ccc(Cl)cc1)N[C@H]1CC[C@@H](CCn2cc(-c3ccccc3F)nn2)O[C@@H]1CO | . | . | . | / | / | / | /
COc1ccc(S(=O)(=O)N(C)C[C@@H]2Oc3c(NC(=O)NC(C)C)cccc3C(=O)N([C@@H](C)CO)C[C@H]2C)cc1 | . | . | . | / | / | / | /
C[C@H]1CN([C@@H](C)CO)C(=O)c2cc(C#CCN(C)C)cnc2O[C@@H]1CN(C)C(=O)c1cnccn1 | . | . | . | / | / | / | /
O=C(Nc1cccc(F)c1)N1CCCCN2[C@H](C1)[C@@H](c1ccc(-c3ccccc3F)cc1)[C@@H]2CO | . | 101 | . | ? | ? | 96 | 102
Cc1ccccc1S(=O)(=O)N[C@@H]1CC[C@H](CCn2cc(Cc3ccccc3)nn2)O[C@H]1CO | . | . | . | / | / | / | /
